What was measured:
Assay in all cases: DAPPL (digital affinity profiling via proximity ligation, sequencing); 10 mM Tris-HCl pH 7.5, 50 mM NaCl, 1 mM DTT, 4% glycerol, room temperature, 30 min; GST-TFs on glutathione beads, 16-mer random dsDNA library, 0.1% formaldehyde crosslink after washing; high values mean tight binding
Conditions in all cases: protein: recombinant; tags: N-terminal GST; dsDNA, one strand shown
[1] = molecular target: T1, ERF (Homo sapiens, UniProt P50548 1-548)
T1 sequence: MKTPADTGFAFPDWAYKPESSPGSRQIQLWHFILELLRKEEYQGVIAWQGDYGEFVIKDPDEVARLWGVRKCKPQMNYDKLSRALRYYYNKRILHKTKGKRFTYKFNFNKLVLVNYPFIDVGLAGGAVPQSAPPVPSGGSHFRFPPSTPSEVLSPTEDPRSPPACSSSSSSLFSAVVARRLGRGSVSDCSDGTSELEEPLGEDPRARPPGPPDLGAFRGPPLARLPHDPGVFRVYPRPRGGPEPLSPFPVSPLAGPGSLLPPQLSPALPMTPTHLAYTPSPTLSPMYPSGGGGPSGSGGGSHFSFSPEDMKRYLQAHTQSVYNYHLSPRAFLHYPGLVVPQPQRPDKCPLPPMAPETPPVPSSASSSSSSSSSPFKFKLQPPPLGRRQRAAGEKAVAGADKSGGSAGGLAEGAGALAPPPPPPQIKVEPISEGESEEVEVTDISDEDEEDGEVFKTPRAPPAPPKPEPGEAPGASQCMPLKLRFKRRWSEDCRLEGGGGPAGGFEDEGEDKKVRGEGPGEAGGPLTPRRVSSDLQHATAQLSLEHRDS
Outline: (§1)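 Binding signal is defined as a hexamer's read frequency for one factor over its frequency for the tag-only sample. To obtain reads, GST-fused human transcription factors were expressed in yeast, captured on glutathione beads, barcoded with DNA and pooled with that sample. Pools met 200 nmole of a 16-mer random double-stranded DNA library in Tris/NaCl/DTT/glycerol buffer for 30 min at room temperature before washing, 0.1% formaldehyde crosslinking, proximity ligation (BsaI/T4 ligase, 1 h, 37 °C), PCR and Illumina NextSeq500 sequencing.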

[2] = molecular target: T2, ETV3L (Homo sapiens, UniProt Q6ZN32 1-361)
T2 sequence: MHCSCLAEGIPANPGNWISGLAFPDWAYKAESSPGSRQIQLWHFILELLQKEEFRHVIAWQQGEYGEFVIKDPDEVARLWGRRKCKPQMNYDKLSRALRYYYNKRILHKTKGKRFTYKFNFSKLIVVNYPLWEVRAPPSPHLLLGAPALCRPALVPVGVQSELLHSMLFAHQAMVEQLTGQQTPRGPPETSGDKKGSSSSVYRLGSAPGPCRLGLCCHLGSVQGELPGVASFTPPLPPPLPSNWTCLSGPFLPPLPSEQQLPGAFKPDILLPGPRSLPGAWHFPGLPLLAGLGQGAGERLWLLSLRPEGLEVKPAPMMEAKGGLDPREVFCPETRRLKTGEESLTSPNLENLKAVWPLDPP
Outline: as §1

[3] = molecular target: T3, ETS2 (Homo sapiens, UniProt P15036 1-469)
T3 sequence: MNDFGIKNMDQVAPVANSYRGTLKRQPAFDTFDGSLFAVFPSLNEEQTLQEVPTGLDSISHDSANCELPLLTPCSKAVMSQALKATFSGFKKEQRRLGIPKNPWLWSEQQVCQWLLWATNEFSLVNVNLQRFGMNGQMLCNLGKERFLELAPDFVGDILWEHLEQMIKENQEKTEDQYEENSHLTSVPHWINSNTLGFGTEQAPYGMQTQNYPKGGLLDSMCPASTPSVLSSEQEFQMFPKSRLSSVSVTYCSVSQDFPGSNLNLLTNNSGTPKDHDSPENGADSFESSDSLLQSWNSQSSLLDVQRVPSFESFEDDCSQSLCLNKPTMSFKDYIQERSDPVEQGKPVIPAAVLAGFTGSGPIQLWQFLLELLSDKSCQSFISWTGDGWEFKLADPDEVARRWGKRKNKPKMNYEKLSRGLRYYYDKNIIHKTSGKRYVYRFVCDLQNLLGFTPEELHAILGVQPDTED
Outline: as §1

[4] = molecular target: T4, SPDEF (Homo sapiens, UniProt O95238 1-335)
T4 sequence: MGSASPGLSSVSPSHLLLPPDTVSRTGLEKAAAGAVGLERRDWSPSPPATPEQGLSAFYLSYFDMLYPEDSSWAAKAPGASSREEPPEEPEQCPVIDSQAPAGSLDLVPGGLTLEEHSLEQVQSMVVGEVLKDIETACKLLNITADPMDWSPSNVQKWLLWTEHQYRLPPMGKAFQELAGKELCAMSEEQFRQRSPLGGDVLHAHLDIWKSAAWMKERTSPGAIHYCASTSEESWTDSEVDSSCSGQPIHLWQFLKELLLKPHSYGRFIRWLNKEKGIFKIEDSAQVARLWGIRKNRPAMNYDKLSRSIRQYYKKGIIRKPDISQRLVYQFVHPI
Outline: as §1

[5] = molecular target: T5, ETV7 (Homo sapiens, UniProt Q9Y603 1-341)
T5 sequence: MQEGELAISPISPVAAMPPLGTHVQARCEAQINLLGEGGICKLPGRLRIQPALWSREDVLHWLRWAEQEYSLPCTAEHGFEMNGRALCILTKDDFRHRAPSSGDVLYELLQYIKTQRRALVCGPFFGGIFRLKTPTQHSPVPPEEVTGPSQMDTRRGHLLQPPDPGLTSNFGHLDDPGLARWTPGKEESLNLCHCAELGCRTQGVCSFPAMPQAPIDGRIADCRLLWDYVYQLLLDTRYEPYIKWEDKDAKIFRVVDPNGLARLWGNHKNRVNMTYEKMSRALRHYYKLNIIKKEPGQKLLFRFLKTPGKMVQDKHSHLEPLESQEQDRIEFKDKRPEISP
Outline: as §1

[6] = molecular target: T6, ELF5 (Homo sapiens, UniProt Q9UKW6-2 1-255)
T6 sequence: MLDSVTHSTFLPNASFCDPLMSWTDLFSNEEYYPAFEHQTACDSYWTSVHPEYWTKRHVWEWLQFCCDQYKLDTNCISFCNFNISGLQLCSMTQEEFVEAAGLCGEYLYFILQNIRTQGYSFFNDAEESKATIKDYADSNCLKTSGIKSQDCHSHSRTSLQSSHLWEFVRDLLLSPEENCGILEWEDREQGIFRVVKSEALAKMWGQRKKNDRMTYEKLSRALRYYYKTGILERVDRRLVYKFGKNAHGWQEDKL
Outline: as §1

[7] = molecular target: T7, ETV3 (Homo sapiens, UniProt P41162-2 1-143)
T7 sequence: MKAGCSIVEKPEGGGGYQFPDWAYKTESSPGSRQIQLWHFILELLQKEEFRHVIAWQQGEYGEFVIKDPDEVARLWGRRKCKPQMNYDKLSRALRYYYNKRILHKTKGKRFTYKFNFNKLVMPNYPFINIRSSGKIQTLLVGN
Outline: as §1

[8] = molecular target: ETV6 (Homo sapiens, UniProt P41212 1-452)
Outline: as §1

Chain of ETV6 (P41212 whole entry): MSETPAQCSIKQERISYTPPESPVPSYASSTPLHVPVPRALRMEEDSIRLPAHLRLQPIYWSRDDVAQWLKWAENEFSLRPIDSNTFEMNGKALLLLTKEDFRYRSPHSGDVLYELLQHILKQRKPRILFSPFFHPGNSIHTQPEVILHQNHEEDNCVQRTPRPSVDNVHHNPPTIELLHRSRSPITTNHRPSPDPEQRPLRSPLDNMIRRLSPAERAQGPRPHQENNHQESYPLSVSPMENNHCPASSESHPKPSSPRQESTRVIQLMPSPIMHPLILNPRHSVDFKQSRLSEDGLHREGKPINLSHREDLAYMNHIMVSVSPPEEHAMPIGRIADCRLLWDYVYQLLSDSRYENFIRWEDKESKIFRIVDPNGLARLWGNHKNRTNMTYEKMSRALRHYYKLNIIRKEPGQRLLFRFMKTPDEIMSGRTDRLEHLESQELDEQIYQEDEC

Row | Sequence | binding signal [1] | binding signal [2] | binding signal [3] | binding signal [4] | binding signal [5] | binding signal [6] | binding signal [7] | binding signal [8]
1 | TAGTAC | 1.13 fold enrichment (6-mer frequency, TF over GST control) | 1.1 fold enrichment (6-mer frequency, TF over GST control) | 1.17 fold enrichment (6-mer frequency, TF over GST control) | 1.14 fold enrichment (6-mer frequency, TF over GST control) | 1.17 fold enrichment (6-mer frequency, TF over GST control) | 1.17 fold enrichment (6-mer frequency, TF over GST control) | 1.27 fold enrichment (6-mer frequency, TF over GST control) | 1.22 fold enrichment (6-mer frequency, TF over GST control)
2 | AATTGC | 1.43 fold enrichment (6-mer frequency, TF over GST control) | 1.35 fold enrichment (6-mer frequency, TF over GST control) | 1.37 fold enrichment (6-mer frequency, TF over GST control) | 1.27 fold enrichment (6-mer frequency, TF over GST control) | 1.38 fold enrichment (6-mer frequency, TF over GST control) | 1.38 fold enrichment (6-mer frequency, TF over GST control) | 1.35 fold enrichment (6-mer frequency, TF over GST control) | 1.43 fold enrichment (6-mer frequency, TF over GST control)
3 | ATTGAC | 1.24 fold enrichment (6-mer frequency, TF over GST control) | 1.26 fold enrichment (6-mer frequency, TF over GST control) | 1.36 fold enrichment (6-mer frequency, TF over GST control) | 1.12 fold enrichment (6-mer frequency, TF over GST control) | 1.25 fold enrichment (6-mer frequency, TF over GST control) | 1.19 fold enrichment (6-mer frequency, TF over GST control) | 1.21 fold enrichment (6-mer frequency, TF over GST control) | 1.23 fold enrichment (6-mer frequency, TF over GST control)
4 | TCCTTT | 1.62 fold enrichment (6-mer frequency, TF over GST control) | 1.85 fold enrichment (6-mer frequency, TF over GST control) | 1.67 fold enrichment (6-mer frequency, TF over GST control) | 1.76 fold enrichment (6-mer frequency, TF over GST control) | 1.59 fold enrichment (6-mer frequency, TF over GST control) | 2 fold enrichment (6-mer frequency, TF over GST control) | 1.78 fold enrichment (6-mer frequency, TF over GST control) | 1.76 fold enrichment (6-mer frequency, TF over GST control)
5 | TTCGAC | 1.43 fold enrichment (6-mer frequency, TF over GST control) | 1.39 fold enrichment (6-mer frequency, TF over GST control) | 1.42 fold enrichment (6-mer frequency, TF over GST control) | 1.36 fold enrichment (6-mer frequency, TF over GST control) | 1.37 fold enrichment (6-mer frequency, TF over GST control) | 1.36 fold enrichment (6-mer frequency, TF over GST control) | 1.45 fold enrichment (6-mer frequency, TF over GST control) | 1.3 fold enrichment (6-mer frequency, TF over GST control)
6 | AACAAA | 1.2 fold enrichment (6-mer frequency, TF over GST control) | 1.14 fold enrichment (6-mer frequency, TF over GST control) | 1.22 fold enrichment (6-mer frequency, TF over GST control) | 1.11 fold enrichment (6-mer frequency, TF over GST control) | 1.13 fold enrichment (6-mer frequency, TF over GST control) | 1.16 fold enrichment (6-mer frequency, TF over GST control) | 1.15 fold enrichment (6-mer frequency, TF over GST control) | 1.18 fold enrichment (6-mer frequency, TF over GST control)
7 | TAATAT | 1.35 fold enrichment (6-mer frequency, TF over GST control) | 1.34 fold enrichment (6-mer frequency, TF over GST control) | 1.24 fold enrichment (6-mer frequency, TF over GST control) | 1.23 fold enrichment (6-mer frequency, TF over GST control) | 1.35 fold enrichment (6-mer frequency, TF over GST control) | 1.22 fold enrichment (6-mer frequency, TF over GST control) | 1.23 fold enrichment (6-mer frequency, TF over GST control) | 1.23 fold enrichment (6-mer frequency, TF over GST control)

— article PMC7862700, “An all-to-all approach to the identification of sequence-specific readers for epigenetic DNA modifications on cytosine”
